In PubChem BioAssay AID720584 (National Center for Advancing Translational Sciences (NCATS), 2013) one finds Potency data, which are given here for 3 molecules.

The other results are listed elsewhere or left out. Records with an inconclusive call do not appear. The source made the active and inactive calls. Calls follow the shape of the dose curve; as a rule, active = well fitted inhibition curve with a large enough effect; inconclusive = small, poorly fitted or top-dose-only effect; inactive = flat fitted curve, though single readings scatter.
Potency is read from the fitted curve at half-maximal effect.

In the assay the test system is Trypanosoma brucei pyruvate kinase (TbPYK). The experiment in a line: qHTS of Trypanosoma Brucei Inhibitors: Orthogonal Assay for Cherry-picked Compounds. Also: nearly all actives have a fitted effect of over 75% in size. The following applies: recombinant TbPYK, ADP-Glo luminescence, 60 min. The source says: Members of the Trypanosomatidae family of parasitic protozoans cause a spectrum of diseases throughout the tropical and subtropical world. Sleeping sickness, caused by two subspecies of Trypanosoma brucei, is endemic to areas of sub-Saharan Africa, while Chagas' disease, a manifestation of Trypanosoma cruzi infection, is prevalent throughout Central and South America. In addition, many species of Leishmania are responsible for a range of cutaneous and visceral diseases, causing ulcers, destructive lesions and kalaazar, a lethal infection of the viscera. These diseases cause severe public health and economic burdens on populations that are often already caught in a tragic cycle of poverty, poor nutrition and disease. Collectively, parasites of the trypanosomatid family infect 30 million people worldwide (~500 million live in endemic areas), and account for ~130K deaths annually. Existing treatments have developed little in the past 50 years, and suffer from toxicity, poor efficacy and resistance; the goal of this project is to develop lead drugs that will be suitable for entry into pre-clinical trials. […] Glycolysis in axenically cultured T. cruzi, representing the intracellular pathogenic stage, is also essential for these parasites. {Engel, 1987} This project aims to discover and optimize selective inhibitors of the glycolytic enzyme pyruvate kinase (PYK) from Trypanosoma brucei, the parasite that causes sleeping sickness. […] While the primary qHTS provides a luminescence-based detection of TbPyK by measuring ATP production, the orthogonal assay will measure the amount of ADP substrate remaining. […]
Briefly, 2 uL of substrate/TbPYK buffer (all columns but column 4) are dispensed into Greiner white solid-bottom 1536-well assay plates. […] ADP-Glo reagent II is then added (5 uL), followed by a 10 minute room temperature incubation, before being transferred to a ViewLux high-throughput CCD imager (PerkinElmer), wherein single end-point measurements of luminescence are acquired using a clear filter. […]
In the case of `Cc1ccc2c(c1)=C/C(=C\c1c(O)[nH]c(=O)[nH]c1=O)C(=O)N=2`, the Potency is 25.1 µM (active).

For `COc1ccc(N2C(=O)/C(=C/c3ccco3)C(=O)NC2=S)cc1`, the Potency was 6.31 µM (active).

Consider `O=C1NC(=O)N(c2ccccc2)C(=O)/C1=C/c1ccc([N+](=O)[O-])s1`, for which the Potency is 14.1 µM (active).
